From PubChem BioAssay
AHR activator: activates the human aryl hydrocarbon receptor | P35869 | AHR-responsive luciferase reporter cells, luminescence | activation, % at 5 µM | actives 2.5% (n = 320,000) | AID 2796; in the data active = activation above about 47%;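 also: 0% = vehicle wells and 100% = reference agonist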
Mot1-301 SUMO: blocks SUMOylation pathway, rescuing yeast Mot1-301 growth; AID 2716; actives 1% (n = 320,000); growth rescue, % at 18.8 µM; S. cerevisiae Mot1-301 growth rescue, ATP luminescence, 38.5C; percent above DMSO median, 100 means doubled;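 active = every valid replicate shows activation above 250% relative to neutral control wells; inactive = the rest, any valid replicate at or below 250%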;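 also: OY570 slx delta 5 strain wells were the positive control but not used for scaling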
A1 inh: inhibitors of the anti-apoptotic protein A1, read as caspase activation. AID 2462. MEF A1-2A-BIM cells, Caspase-Glo 3/7 luminescence, 3 h; percent of clofoctol response, vehicle zero. caspase activation, % (concentration not given with the values). actives 0.066% (n = 330,000);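 active = over half of replicate activation scores above 10%, or exactly half above 10 with the replicate mean above 10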
Efflux pump inh: blocks antifungal efflux pumps in multiplex yeast assay | S. cerevisiae Candida pump triplex, Nile Red efflux | inhibition, % at 10 µM | actives 0.44% (n = 330,000) | AID 485275;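 active = plate passing quality check with inhibition over a set limit, or well fluorescence over plate mean plus 4 SD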;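 also: Nile Red retained in pooled yeast measured as flow cytometry median fluorescence; 0% = buffer negative control and 100% = Enniatin B positive control; higher means more Nile Red kept so more efflux inhibition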
VLA-4 inh: inhibition in a human VLA-4 binding assay; inhibition, % (about 7 µM as worked out from the volumes in the protocol); P13612; VLA-4 expressing cells, ligand binding flow cytometry; actives 0.2% (n = 330,000); AID 2557; in the data active = inhibition above about 50%
ALR H2O2 inh: blocks human ALR sulfhydryl oxidase activity; P55789; purified ALR, DTT oxidation, H2O2 HRP-luminol luminescence; inhibition, % (concentration not given with the values); actives 3.8% (n = 290,000);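 active = mean replicate inhibition above about 79%, with every replicate also reaching it, limit read from the data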
Target sequence (P55789 whole entry, looked up): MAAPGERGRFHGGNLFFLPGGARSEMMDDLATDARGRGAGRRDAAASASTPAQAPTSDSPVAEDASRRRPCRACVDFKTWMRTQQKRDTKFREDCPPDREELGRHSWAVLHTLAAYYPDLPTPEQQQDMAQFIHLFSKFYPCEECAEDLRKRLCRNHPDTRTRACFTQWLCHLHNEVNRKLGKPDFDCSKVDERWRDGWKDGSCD
AHR act cf: confirmation of human aryl hydrocarbon receptor activators | activation, % at 9 µM | human cells, AHR-responsive luciferase reporter, luminescence | actives 87% (n = 2,300) | shares compounds with AHR activator; in the data active = activation above about 49%;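 also: HepG2 hepatoma cells carrying a DRE-driven firefly luciferase reporter; 0% = vehicle wells and 100% = reference agonist wells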
PXR counter: PXR activation, counter-screen for AHR activators. shares compounds with AHR activator. cell-based PXR reporter, luciferase luminescence. activation, % at 11.6 µM. actives 88% (n = 2,300); in the data active = activation above about 11%;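 also: human hepatoma DPX-2 cells expressing full-length human PXR; 0% = DMSO and 100% = reference agonist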
Target sequence (O75469 whole entry, looked up): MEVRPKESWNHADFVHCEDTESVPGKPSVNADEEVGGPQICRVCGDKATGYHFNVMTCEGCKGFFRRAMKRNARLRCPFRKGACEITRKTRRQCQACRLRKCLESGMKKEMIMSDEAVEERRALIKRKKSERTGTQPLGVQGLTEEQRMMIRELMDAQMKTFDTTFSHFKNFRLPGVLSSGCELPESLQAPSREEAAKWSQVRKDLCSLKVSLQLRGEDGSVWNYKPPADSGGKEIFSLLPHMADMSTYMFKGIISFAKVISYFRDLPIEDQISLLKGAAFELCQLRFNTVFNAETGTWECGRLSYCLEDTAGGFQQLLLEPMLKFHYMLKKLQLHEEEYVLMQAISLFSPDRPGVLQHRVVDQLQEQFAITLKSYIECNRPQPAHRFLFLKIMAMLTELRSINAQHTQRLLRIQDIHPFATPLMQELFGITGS
Numbers without * were called inactive; i = inactive; · = no result shown. Hits are enriched below; roughly 7.2% of the tested compounds scored in any of these assays.

SMILES	AHR activator	Mot1-301 SUMO	A1 inh	Efflux pump inh	VLA-4 inh	ALR H2O2 inh	AHR act cf	PXR counter
CC(=O)c1c(C)[nH]c(C(=O)Nc2nccs2)c1C	133.5*	-9.9	0.0	-0.1	-12.4	3.3	73.6*	35.8*
CC(=O)NC(Cc1ccc(F)cc1)C(=O)NC1CCN(C(=O)Nc2ccccc2C)CC1 (centres undefined)	-0.3	109.3	-0.4	0.1	-14.1	-13.7	·	·
CC(C)n1cnc2cc(NCc3nc4ccccc4n3C)ccc21	90.9*	0.3	-8.6	-0.2	-0.1	52.6	86.5*	128.0*
Clc1nnc(N/N=C/c2ccccc2)c2ccccc12	81.9*	-9.5	-8.6	-0.1	9.3	21.8	109.9*	22.8*
Cc1ccc(NC(=O)CN2C(=O)CCS(=O)(=O)c3ccccc32)cc1Cl	3.3	4.7	0.2	0.0	6.3	-2.0	·	·
COc1ccc(CC(=O)N2CCN(c3ccccc3)CC2)cc1	0.0	-10.6	0.6	-0.2	5.0	72.3	·	·
COc1ccccc1C(=O)Nc1ccc2c3c(cccc13)CC2	83.0*	-12.5	0.3	0.1	-5.5	-2.1	34.9	84.8*
CCC/C(C)=N/NC(=O)c1ccccc1O	40.7	7.6	1.8	-0.2	·	·	·	·
C/C(=C1/C(=O)N(c2ccc([N+](=O)[O-])cc2)N=C1c1ccccc1)N(C)C	87.4*	13.4	-3.7	-0.2	-24.6	·	36.5	28.8*
CCOc1ccc(NC(=O)c2ccc(OC)cc2)cc1	-1.0	17.3	-3.0	-0.1	1.8	-4.4	·	·
Cc1ccc(NC(=O)Nc2cnc3ccccc3c2)cc1	93.2*	6.6	-2.0	-0.1	9.9	·	103.5*	22.3*
COc1ccc(NC(=O)C2CCN(C(=O)c3ccccc3)CC2)cc1OC	2.5	-4.7	0.7	0.0	4.3	-31.3	·	·
CCCc1nnc(SCC(=O)Nc2ccccc2F)o1	-2.4	1.7	-0.2	-0.1	2.2	-4.5	·	·
N#C/C(=C1/CCCCCN1)c1nc2ccccc2s1	87.0*	-6.5	2.0	0.0	-35.1	·	122.2*	56.3*
CCOC(=O)c1c(N)sc(C(=O)N2CCOCC2)c1C	3.5	8.3	-0.1	-0.1	4.8	-2.5	·	·
COCc1cc(C)nc(OCC(=O)N/N=C/c2ccc(C)o2)c1C#N	-2.8	-2.6	0.3	-0.2	11.2	-7.4	·	·
Cn1cccc1/C=N/n1c(-c2ccc(C(C)(C)C)cc2)n[nH]c1=S	125.7*	2.1	-0.1	0.2	10.4	·	103.7*	260.8*
CCCS(=O)(=O)Nc1cccc(-c2nc3cccnc3s2)c1	91.3*	-6.2	-0.7	-0.2	-6.8	-11.2	99.1*	39.5*
C/C(=N\NC(=S)Nc1ccccc1C)C1Cc2ccccc2C(=O)O1 (centres undefined)	18.7	-15.7	-0.2	0.0	4.0	5.2	·	·
O=c1c2cc([N+](=O)[O-])ccc2nc(CN2CCN(c3ccccn3)CC2)n1-c1ccccc1F	20.3	176.9	0.1	0.1	13.7	1.2	·	·
O=C(O)CCC(=O)N1CCc2cc(S(=O)(=O)N(CCc3ccccc3)Cc3ccccc3)ccc21	-0.3	26.8	0.3	0.1	-6.5	26.3	·	·
CN(CC(=O)N1CCN(c2ccccc2F)CC1)S(=O)(=O)c1cnc[nH]1	-0.1	-22.1	0.4	1.1	-7.4	0.3	·	·
COc1cc(S(=O)(=O)N2CCN(c3ccccc3)CC2)ccc1Cl	1.5	-7.0	-0.2	0.2	21.8	-4.1	·	·
O=c1oc2ccccc2n1CCc1ccccc1	94.1*	-1.6	-0.5	-0.1	2.3	-14.3	100.4*	33.8*
CCC(C)C(=O)Nc1nc(C)c(-c2csc(Nc3cc(Cl)ccc3OC)n2)s1 (centres undefined)	84.5*	11.3	0.1	0.0	13.1	-22.2	56.4*	30.2*
SMILES	AHR activator	Mot1-301 SUMO	A1 inh	Efflux pump inh	VLA-4 inh	ALR H2O2 inh	AHR act cf	PXR counter
CCC(C)C(=O)Nc1nc(C)c(-c2csc(Nc3cc(OC)ccc3OC)n2)s1 (centres undefined)	82.7*	2.8	-0.7	0.1	10.7	-14.8	61.1*	52.5*
COc1ccc(C(=O)Nc2ccc(O)c3ccccc23)cc1	38.6	48.4	-0.6	0.2	1.1	30.2	·	·
O=C(Nc1ccccc1)c1oc2ccccc2c1NC(=O)C1CC1	102.5*	-3.2	0.5	0.5	11.6	-2.2	-2.6	51.4*
COc1cc(Cl)c(C)cc1NC(=O)CSCC#N	34.2	-3.6	0.5	0.0	-6.4	-10.8	·	·
Cc1cc2nnc(SCC(=O)OC(C)C)n2c2ccccc12	0.8	-13.4	0.1	0.0	3.0	-4.3	·	·
Cn1cc(/C=C(\NC(=O)c2ccccc2)C(=O)N2CCOCC2)c2ccccc21	85.3*	-16.3	-0.2	0.2	-6.2	52.4	33.5	87.4*
COc1cccc(N2CC(=O)N(c3cccc(OC)c3)CC2=O)c1	-2.3	8.1	-1.1	0.1	20.8	-5.7	·	·
Cc1ccc(NC(=O)N2C(=O)C3(OCCO3)c3ccccc32)cc1	14.5	-15.1	0.1	0.0	7.4	-2.4	·	·
CCc1nnc(NC(=O)CSc2nc(C)cc(C)c2C#N)s1	101.9*	7.5	-1.7	-0.1	-1.3	-9.1	62.5*	45.1*
CCn1c(Cc2ccccc2)nnc1SCC(=O)Nc1ccc(OC)cc1	5.6	-5.3	-0.1	0.0	3.2	-1.2	·	·
Cc1cccc(Nc2nc(N)nc(CSc3nccc(C)n3)n2)c1	103.4*	-1.4	0.0	0.1	3.8	-8.1	102.8*	119.1*
CCc1ccccc1S(=O)(=O)Cc1ccc(C(=O)N2CCN(c3ccccn3)CC2)o1	83.9*	8.9	-0.1	0.0	-15.2	-87.0	65.2*	106.9*
CC(C)(C=O)C1=CC(=O)c2ccccc2C1=O	83.0*	180.5	-0.7	-0.2	13.8	96.0*	112.0*	25.5*
CN(C)c1nc(-c2ccccc2)nnc1C(F)(F)F	96.2*	-1.1	0.4	0.1	2.9	2.1	114.2*	25.0*
COc1ccc(OC)c(NC(=O)c2ccc3c(c2)OCO3)c1	111.6*	-0.4	-0.3	0.4	16.9	-11.7	101.8*	22.4*
CCC1CCCN1Cn1cnc2c([nH]c3ccccc32)c1=O (centres undefined)	83.7*	2.1	0.2	-0.1	4.0	1.4	77.8*	54.1*
Nc1ccccc1Nc1nc2ccccc2[nH]1	95.3*	-12.9	0.8	-0.2	-4.2	99.2*	2.1	8.7
O=C(Nc1ccccc1C(=O)N/N=C/c1ccco1)c1ccccc1	126.7*	2.0	-6.8	0.7	13.8	4.4	151.4*	17.7*
O=C1N/C(=N/O)S/C1=C/c1cccc([N+](=O)[O-])c1	3.1	-11.0	-4.2	-0.3	8.9	8.3	·	·
CC1=NN(C(N)=S)C(=O)C1N=Nc1ccccc1Cl (centres undefined)	3.4	9.7	-7.1	-0.1	-1.9	·	·	·
